Assay results from the supplement of paper PMC12350171.
Where a name gives a salt, the structure may show the parent alone.

Tested on: S. enterica typhimurium WT
Assay: growth AUC normalised to DMSO control (median) (fraction of control); higher = less growth inhibition, active = hit call of the paper
Conditions: 20 µM;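 active = normalised median growth AUC below 0.1 of DMSO control; inactive = AUC 0.1 or higher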
In short: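 Area under the growth curve, calculated by the trapezoidal rule up to entry into stationary phase, was normalised to vehicle wells on the same plate. Strains had been passaged twice overnight without oxygen and then grown in mGAM in 96-well plates from OD578 0.01, each with an approved-drug library compound at 20 μM in 1% DMSO. OD578 was read hourly over 24 h in an anaerobic incubator, and the median of three biological replicates is given.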
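Further: active when median AUC fell below 0.1.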

Structure (SMILES) | growth AUC normalised to DMSO control
Cc1ccc(-c2cc(C(F)(F)F)nn2-c2ccc(S(N)(=O)=O)cc2)cc1 [Celecoxib] | 1.01 (inactive)
CCCN(CCC)C(=O)C(CCC(=O)O)NC(=O)c1ccccc1 (stereo unspecified) [Proglumide] | 1 (inactive)
Clc1ccc(C(c2ccccc2Cl)C(Cl)Cl)cc1 (stereo unspecified) [Mitotane] | 1 (inactive)
CCc1c(C)[nH]c2c1C(=O)C(CN1CCOCC1)CC2 (stereo unspecified) [Molindone hydrochloride] | 1.02 (inactive)
OC(CCN1CCCCC1)(c1ccccc1)C1CC2C=CC1C2 (stereo unspecified) [Biperiden hydrochloride] | 1.01 (inactive)
CC(COc1ccccc1)N(CCCl)Cc1ccccc1 (stereo unspecified) [Phenoxybenzamine hydrochloride] | 1 (inactive)
Nc1ccc(/N=N/c2ccccc2)c(N)n1 [Phenazopyridine hydrochloride] | 0.989 (inactive)
N=C(N)NS(=O)(=O)c1ccc(N)cc1 [Sulfaguanidine] | 0.999 (inactive)
COc1ccc(/C=C/C(=O)Nc2ccccc2C(=O)O)cc1OC [Tranilast] | 1.04 (inactive)
C=C1/C(=C\C=C2/CCC[C@]3(C)[C@@H]([C@H](C)/C=C/[C@@H](O)C4CC4)CC[C@@H]23)C[C@@H](O)C[C@@H]1O [Calcipotriene] | 1.01 (inactive)
C[N+](C)(CCOc1ccccc1)Cc1ccccc1.O=C([O-])c1cc2ccccc2cc1O [Bephenium hydroxynaphthoate] | 0.989 (inactive)
COc1c(N2C[C@@H]3CCCN[C@@H]3C2)c(F)cc2c(=O)c(C(=O)O)cn(C3CC3)c12 [Moxifloxacin] | 0.0075 (active)
C[N+](C)(C)CCOC(N)=O [Carbachol chloride] | 1.01 (inactive)
COCCOC(=O)C1=C(C)NC(C)=C(C(=O)OC/C=C/c2ccccc2)C1c1cccc([N+](=O)[O-])c1 (stereo unspecified) [Cilnidipine] | 1.01 (inactive)
CCc1cc(C(N)=S)ccn1 [Ethionamide] | 0.996 (inactive)
CCOC(=O)n1ccn(C)c1=S [Carbimazole] | 0.996 (inactive)

Structure (SMILES) | growth AUC normalised to DMSO control
CN(C)CCC[C@@]1(c2ccc(F)cc2)OCc2cc(C#N)ccc21 [Escitalopram oxalate] | 0.989 (inactive)
COc1ccc2[nH]c([S+]([O-])Cc3ncc(C)c(OC)c3C)nc2n1 (stereo unspecified) [Tenatoprazole] | 1 (inactive)
CC1CCc2cc(F)cc3c(=O)c(C(=O)O)cn1c23 (stereo unspecified) [Flumequine] | 0.0214 (active)
CCn1cc(C(=O)O)c(=O)c2cc(F)c(N3CCNCC3)cc21 [Norfloxacin] | 0.00734 (active)
Nc1ccc(S(=O)(=O)c2ccc(N)cc2)cc1 [Dapsone] | 1 (inactive)
CC(C)(C)NCC(O)COc1cccc2c1CC(O)C(O)C2 (stereo unspecified) [Nadolol] | 1 (inactive)
COc1c2occc2c(OC)c2c(=O)cc(C)oc12 [Khellin] | 1.02 (inactive)
COc1cc(C(=O)NS(=O)(=O)c2ccccc2C)ccc1Cc1cn(C)c2ccc(NC(=O)OC3CCCC3)cc12 [Zafirlukast] | 1.01 (inactive)
NS(=O)(=O)c1cc2c(cc1Cl)NCNS2(=O)=O [Hydrochlorothiazide] | 0.996 (inactive)
CC(=O)O[C@H]1C[C@@H]2CC[C@@H]3[C@H](CC[C@@]4(C)[C@H]3C[C@H]([N+]3(C)CCCCC3)[C@@H]4OC(C)=O)[C@@]2(C)C[C@@H]1N1CCCCC1 [Vecuronium bromide] | 1 (inactive)
CC(=O)OCC(=O)[C@@]1(O)CC[C@H]2[C@@H]3CCC4=CC(=O)CC[C@]4(C)[C@@]3(F)[C@@H](O)C[C@@]21C [Fludrocortisone acetate] | 1.02 (inactive)
CC1(C)S[C@@H]2[C@H](NC(=O)[C@H](NC(=O)N3CCNC3=O)c3ccccc3)C(=O)N2[C@H]1C(=O)O [Azlocillin sodium salt] | 0.887 (inactive)
C[C@@](Cc1ccc(O)c(O)c1)(NN)C(=O)O [Carbidopa] | 1 (inactive)
C[C@H]1O[C@H](O[C@H]2[C@H](O)[C@@H](O)[C@@H](O[C@@H]([C@H](O)[C@@H](O)C=O)[C@H](O)CO)O[C@@H]2CO)[C@H](O)[C@@H](O)[C@@H]1N[C@H]1C=C(CO)[C@@H](O)[C@H](O)[C@H]1O [Acarbose] | 1.03 (inactive)
O=C(O)CCC(=O)c1ccc(-c2ccccc2)cc1 [Fenbufen] | 1 (inactive)
